Only a selection was taken, and hits are over-represented in it overall.
BoNT-A LC inh2: BoNT A light chain protease inhibition. hit rate 0.17% among 360,000. multiplex microsphere protease substrate cleavage, flow cytometry. inhibition, % at 10 µM; note: plate controls were buffer without enzyme for full effect and enzyme alone for no effect
Autofluor counter: flagged as autofluorescent in microsphere protease counterscreen; compound autofluorescence counterscreen, microsphere flow cytometry; hits give high values; fluorescence intensity (no concentration beside the values); hit rate 3.1% among 360,000; AID 624483; in the data active = fluorescence intensity above about 16000; inconclusive = no clear call, values can overlap the other calls
Anthrax LF inh2: inhibitors of Bacillus anthracis lethal factor protease | hit rate 0.12% among 360,000 | multiplex microsphere protease cleavage assay, LF | inhibition, % at 10 µM | P15917; note: plate controls were buffer without enzyme for full effect and enzyme alone for no effect
TcdB inh: inhibitors of Clostridioides difficile toxin B glycohydrolase | inhibition, % at 9.99 µM | hit rate 0.24% among 350,000 | TcdB glycohydrolase enzymatic assay, plate reader | AID 652162; in the data active = inhibition above about 10%
BoNT F protease: inhibitors of Botulinum neurotoxin F light chain protease; Multiplex microsphere protease cleavage assay, flow cytometry; inhibition, % at 10 µM; hit rate 0.22% among 360,000; in the data active = inhibition above about 35%, passing the limit was not always enough; inconclusive = no clear call, values can overlap the other calls; note: plate controls were buffer without enzyme for full effect and enzyme alone for no effect
The depositor's hits bear a star; ? = inconclusive; nt = not tested or not shown. Cut-off read from the data, not from the text of the source, unless noted: active = inhibition above about 30%; inconclusive = no clear call, values can overlap the other calls; inactive = below that.

SMILES | BoNT-A LC inh2 | Autofluor counter | Anthrax LF inh2 | TcdB inh | BoNT F protease
COc1ccc(S(=O)(=O)Nc2ccc3c(c2)C(=O)N([C@H](C)CO)C[C@@H](C)[C@H](CN(C)Cc2ccc(Oc4ccccc4)cc2)O3)cc1 | nt | nt | nt | 0 | nt
O=S(=O)(c1ccc(F)cc1)N1CCN(c2ccccc2)CC1 | 0 | 20200* | 0 | nt | -1
COc1ccc(C2CC(=O)c3cnc(NC(=O)c4ccccc4)nc3C2)cc1OC (stereo unspecified) | 0 | 5581 | 2 | 0 | 9
O=C(NC(=S)Nc1ccc2c(c1)OCCO2)c1ccccc1F | 0 | 4450 | -6 | 1 | -9
c1ccc(Cn2c(CNc3nc4ccccc4n3CCN3CCCCC3)nc3ccccc32)cc1 | 0 | 3736 | -2 | nt | 1
COc1ccc(NC(=O)Nc2ccc3c(c2)CC(=O)N([C@@H](C)CO)C[C@@H](C)[C@H](CN(C)Cc2ccc(C(=O)O)cc2)O3)cc1 | nt | nt | nt | 4 | nt
CCOC(=O)C1CCCN(C(=O)C(=O)c2cn(CC(=O)N3CCOCC3)c3ccccc23)C1 (stereo unspecified) | -53 | 19022* | -7 | -1 | -98
N#C[C@H]1[C@@H](c2ccccc2-c2cccc(F)c2)[C@H](CO)N1C(=O)CN1CCOCC1 | nt | nt | nt | 0 | nt
C[C@@H]1CCCCO[C@H](CN(C)C(=O)c2ccncc2)[C@H](C)CN([C@@H](C)CO)C(=O)c2cc(NS(=O)(=O)c3ccc(Cl)cc3)ccc2O1 | nt | nt | nt | 0 | nt
Nc1nnc(C(=O)c2ccccc2N)s1 | -2 | 21252* | 0 | 1 | -3
COc1ccc2nc(NC(=O)C(NS(=O)(=O)c3cccs3)C(C)C)sc2c1 (stereo unspecified) | -4 | 21430* | -3 | nt | -6
CC(C)N(Cc1nc(-c2ccccc2)no1)C(=O)C1CCCCC1 | 0 | 23062* | -5 | 1 | 0
CCCCOC(=O)C1=C(C)Nc2ncnn2C1c1cccc(OC)c1OC (stereo unspecified) | 5 | ? | -11 | nt | 11
Cc1ccc(S(=O)(=O)Nc2cccc3c2O[C@@H](CN(C)CC2CC2)[C@H](C)CN([C@@H](C)CO)C3=O)cc1 | nt | nt | nt | 0 | nt
O=C(NCC(F)(F)F)[C@H]1[C@H](CO)[C@H]2Cn3c(ccc(-c4cccnc4)c3=O)[C@@H]1N2Cc1ccccc1 | nt | nt | nt | 0 | nt
CCCC(=O)Nc1ccc2c(c1)C(=O)N(C)C[C@@H](OC)[C@@H](C)CN(C(=O)CN(C)C)[C@@H](C)CO2 | nt | nt | nt | -2 | nt
COc1cccc(-c2ccc3c(c2)O[C@H](CN(C)Cc2cncnc2)[C@H](C)CN([C@@H](C)CO)S3(=O)=O)c1 | nt | nt | nt | 0 | nt
Clc1nnc(N/N=C/c2ccccc2)c2ccccc12 | -3 | 16810* | -5 | nt | -3
CC(C)(C)NC(=S)Nc1ccc(Br)cc1 | -1 | 22615* | -1 | nt | 2
c1ccc(-n2ncc3c(N4CCN(c5ccccn5)CC4)nc(N4CCCCCC4)nc32)cc1 | 2 | 19448* | -3 | nt | 1
O=C(c1cccc(F)c1)N1CC(=O)N2[C@H](C1)[C@@H](c1ccc(-c3cccnc3)cc1)[C@@H]2CO | nt | nt | nt | 1 | nt
COCC(=O)Nc1ccc2c(c1)C(=O)N(C)C[C@H](OC)[C@H](C)CN(Cc1cccc(F)c1)[C@H](C)CO2 | nt | nt | nt | 0 | nt
CN(C)CCNC(=O)c1ccccc1 | 2 | 20030* | -18 | nt | 4
Cc1ccc(C(=O)CSc2nnc(-c3cccnc3)n2N)cc1 | 1 | 15409 | -8 | nt | 2
Cc1ccc2nc(/C(C#N)=C\c3ccc(N4CCOCC4)o3)[nH]c2c1 | -4 | 13254 | -2 | nt | 110*
SMILES | BoNT-A LC inh2 | Autofluor counter | Anthrax LF inh2 | TcdB inh | BoNT F protease
CO[C@@H]1CN(C)C(=O)c2cc(NS(=O)(=O)c3ccccc3C)ccc2OC[C@H](C)N(S(C)(=O)=O)C[C@H]1C | nt | nt | nt | 1 | nt
CN(C)Cc1cn(CC[C@@H]2CC[C@H](NS(=O)(=O)c3ccc(-c4ccccc4)cc3)[C@H](CO)O2)nn1 | nt | nt | nt | 1 | nt
Cc1cc(=O)oc2cc(OCC(=O)N3CCOCC3)ccc12 | 0 | 4896 | -2 | nt | -5
COc1ccccc1N1CCN(S(=O)(=O)c2ccccc2)CC1 | 3 | 19619* | -8 | nt | 2
Cc1cc(NC(=O)Cc2ccccc2)c2ccccc2n1 | 0 | 4658 | 2 | 1 | -4
COc1ncccc1-c1cnc2cccnn12 | 0 | 3444 | -3 | 1 | 2
O=C(c1cccc(F)c1)N1CC2(C1)[C@@H](c1ccccc1)[C@H](CO)N2C(=O)C1CCC1 | nt | nt | nt | 1 | nt
CCO[C@@H]1OC(C(=O)N2CCN(Cc3ccccc3)CC2)=C[C@H](c2ccc3c(c2)OCO3)[C@H]1CCCO | nt | nt | nt | 0 | nt
O=C(NCC12CC3CC(CC(C3)C1)C2)c1nn2cccnc2c1Cl | 0 | 16281* | -4 | nt | 1
COc1nsnc1N1CCOCC1 | 0 | 3386 | -2 | 1 | 4
Cc1nnc(SCC(=O)Nc2nc(-c3ccccc3)cs2)n1N | -1 | 22717* | -3 | nt | -1
Cn1c(Sc2ccc(C(F)(F)F)cc2[N+](=O)[O-])nnc1-c1ccccc1 | 3 | 18706* | -6 | nt | 4
